Hit rate of the full screen: of about 340,000 compounds, about 270 (0.079%) were called active. The sample holds actives, similar compounds and a random draw of the others, so the mix is not that of the screen.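 Rule for the calls: active = activation above a cutoff set at the mean over all compounds plus 3 SD (cut at about 18% in these data); inactive = the rest.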 Where a SMILES comes first, the peptide text is derived from it.

The target in this experiment is cAMP-dependent protein kinase catalytic subunit beta (Homo sapiens) + cAMP-dependent protein kinase type II-beta regulatory subunit (Homo sapiens) (UniProt P22694+P31323). In words: compounds dissociating PKAc from R2B subunit – biochemical, fluorescence polarization, Cy5-IP20, human, primary screen (AID 504700).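 Note: higher means more holoenzyme dissociation and a rise in polarization.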 The conditions noted are these: PKA-R2B holoenzyme dissociation, at 11.4 µM, stronger effect = higher value, 0% DMSO only, 100% 113 µM cGMP, R2B truncated from residue 108, S112A mutant. (In general: Polarisation of emitted light reports the rotation of a fluorescent probe.)
Chain of cAMP-dependent protein kinase catalytic subunit beta (Homo sapiens) + cAMP-dependent protein kinase type II-beta regulatory subunit (Homo sapiens) (P31323 whole entry, looked up, other chains not shown, the tested form may be a part): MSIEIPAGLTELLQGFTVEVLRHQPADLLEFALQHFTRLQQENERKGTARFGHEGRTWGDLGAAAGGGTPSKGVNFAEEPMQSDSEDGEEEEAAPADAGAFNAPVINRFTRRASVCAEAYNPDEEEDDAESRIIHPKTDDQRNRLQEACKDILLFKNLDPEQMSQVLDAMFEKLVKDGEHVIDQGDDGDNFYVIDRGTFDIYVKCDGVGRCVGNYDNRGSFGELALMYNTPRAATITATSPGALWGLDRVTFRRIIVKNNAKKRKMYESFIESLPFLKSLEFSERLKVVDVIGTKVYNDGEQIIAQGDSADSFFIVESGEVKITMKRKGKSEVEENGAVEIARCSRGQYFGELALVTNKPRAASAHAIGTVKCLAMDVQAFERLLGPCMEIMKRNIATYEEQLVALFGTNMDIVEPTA
With `Cc1cc(C)n2nc(C(=O)N3CCN(Cc4ccc5c(c4)OCO5)CC3)nc2n1`, the activation was -11.3% (inactive). As for `COc1cccc(Nc2nnc(SCC(=O)N3CC(C)OC(C)C3)s2)c1` (stereo unspecified), the activation is 19.7% (active). With `CCN(CC(=O)Nc1ccc(NC(C)=O)cc1)C(=O)C1CC(=O)N(c2ccc3c(c2)OCCO3)C1` (stereo unspecified) the figure was 1.33% (inactive); with `Cc1ccc([C@H]2C[C@H](O)[C@@H](n3cc(COC(=O)c4ccccc4)nn3)CN2C(=O)C2CCCCC2)cc1`, -12.7% (inactive). In the case of `CCCCN(C(C)=O)c1ccc2c(c1)C1CC2CCN1Cc1ccccc1` (stereo unspecified), the activation is 2.7% (inactive). As for `COc1ccc([N+](=O)[O-])cc1NC(=O)C(C)OC(=O)C1c2ccccc2Oc2ccccc21` (stereo unspecified), the activation is -4.93% (inactive). Regarding `O=C(NCc1nnnn1-c1ccc(Cl)cc1)c1ccc([N+](=O)[O-])o1`, the activation is -12% (inactive). With `O=C(OCc1ccccc1)N1CCC2CC1c1cc(N3CCN(S(=O)(=O)c4cc(Cl)cc(Cl)c4)CC3)ccc12` (stereo unspecified) the figure was -12.1% (inactive).

In the case of `C[C@@H]1CN([C@H](C)CO)C(=O)c2cc(Br)cnc2O[C@@H]1CN(C)Cc1cncnc1`, the activation is 2.5% (inactive).

Take `O=C1OCCC1=COCCCCOC=C1CCOC1=O`: the activation was 3.03% (inactive). `Nc1nnn(CC(=O)N/N=C/c2ccc(O)cc2)n1`: the activation was -7.14% (inactive). The figure for `O=C(CCN1CCCCC1)Nc1ccc(F)c(F)c1` is -4% (inactive); for `CCc1c(N=O)c(-c2ccccc2)n(O)[n+]1[O-]` it is -1.7% (inactive); for `CCCCN1C[C@H](c2ccc(Br)cc2)[C@@H](CC(=O)Nc2ccc(Br)cc2)C1=O` it is 2.46% (inactive). Regarding `O=C(CCc1ccc(O)cc1)NN=Cc1cc(Br)ccc1O`, the activation is -5.67% (inactive). As to `COc1cc(C)c(CN2CCN(C(=O)CCC(=O)c3ccc(C)s3)CC2)cc1OC`, the activation was -4.23% (inactive). For `COc1ccc(CC(NC(C)=O)C(=O)NC2CCN(C(=O)c3ccc(Cl)cc3)CC2)cc1` (stereo unspecified), the activation is 19.4% (active). As to `COc1ccc(C(CNC(=O)c2ccc(OCc3cscn3)cc2)N2CCCC2)cc1` (stereo unspecified), the activation is 3.82% (inactive). The figure for `C[C@H](CO)N1C[C@H](C)[C@H](CN(C)C(=O)Nc2ccc3c(c2)OCO3)Oc2ncc(Br)cc2C1=O` is 6.88% (inactive). The figure for `Cc1nonc1C(=O)N/N=C/c1ccc(O)cc1` is -0.48% (inactive). With `Cc1ccc(CN(C)C[C@@H]2OCc3cnnn3CCCC(=O)N([C@@H](C)CO)C[C@H]2C)cc1`, the activation is -5.57% (inactive). On to `COCCCn1c(=O)/c(=C/c2ccccc2OC(C)C)s/c1=C(\C#N)C(=O)Nc1ccc(C(=O)O)cc1`, for which the activation was 0.06% (inactive). Regarding `C[C@@H]1CN([C@H](C)CO)C(=O)CCCn2nncc2CO[C@@H]1CN(C)C(=O)OCc1ccccc1`, the activation is -4.31% (inactive). For the compound `O=C(NCCOc1ccccc1)N1[C@H]2CC[C@@H]1C=C(c1ccc(F)cc1OCc1ccccc1)C2`, the activation is -0.02% (inactive). Regarding `CCOC(=O)c1cc(-c2sc(NC(=O)c3ccccc3)nc2C)n(Cc2ccccc2)n1`, the activation was -0.16% (inactive). With `O=C(C1CCCO1)N1CCN(C(=O)C23CC4CC(CC(C4)C2)C3)CC1` (stereo unspecified) the figure was 7.92% (inactive). Turning to `Cc1ccn2c(-c3csc(Nc4ccc(C(=O)O)cc4)n3)c(C)nc2c1`, the activation was -9.54% (inactive). With `COc1cc2c(=O)n(C)c3ccccc3c2cc1OC` the figure was -7.59% (inactive). On to `CN1CCn2cnc(C(=O)NCC(=O)OC(C)(C)C)c2C1=O`, for which the activation is 6.86% (inactive). With `Cc1ccc(-c2ccc(C3=CC(=O)CC(C)(C)C3=O)cc2)cc1`, the activation was 9.99% (inactive). With `O=C(O)C1=C(C(=O)O)C2CCC1C2` the figure was 19.1% (active). With `COc1ccccc1-c1n[nH]nc1C1=CC(=O)CC(C)(C)C1` the figure was -8.69% (inactive).

Consider `COC(=O)[C@H]1C[C@H](OC(=O)NCc2ccccc2)[C@@]2(O)CN(S(=O)(=O)c3ccc(C)cc3)CC2[C@H]1C(=O)OC` (stereo partly specified), for which the activation was 1.85% (inactive). With `CC(C)CCOc1ccc(C(=O)Nc2cc(S(=O)(=O)N3CCOCC3)ccc2N2CCOCC2)cc1` the figure was -1.72% (inactive).

For the compound `CC(C)C1CCN(C(=O)C2CCC(=O)N(C3CCCCCC3)C2)CC1` (stereo unspecified), the activation is -0.9% (inactive). The figure for `N#CCSc1ccccc1NC(=O)CN1C(=O)NC(CCc2ccccc2)C1=O` (stereo unspecified) is 0.61% (inactive).

Consider `COc1cc(NC(=O)C2=C(C)OCCS2)c(Cl)cc1C(=O)NCCCN1CCCC(C)C1` (stereo unspecified), for which the activation is -6.54% (inactive). Regarding `CC(C)[C@H](NC(=O)c1ccccc1F)C(=O)Nc1cccc(S(=O)(=O)N2CCOCC2)c1`, the activation is 4.82% (inactive).

In the case of `CCCCN1CC(C)(C)[C@H](CC(=O)Nc2ccc(Br)cc2)C1=O`, the activation is -7.25% (inactive).

In the case of `CCCc1c(C)nc2scc(-c3ccc(Cl)cc3)n2c1=O`, the activation is -2.72% (inactive). The figure for `C=CCn1nc(C(=O)OCC)cc1-c1sc(NC(=O)c2ccccc2)nc1C` is 4.98% (inactive); for `CC1=C(C(=O)N(C)C)CC(CC(=O)NCCN2CCOCC2)C(=O)N1Cc1ccccc1` (stereo unspecified) it is 10.5% (inactive); for `O=C(c1ccc(F)cc1)N1CCCC(C(=O)N2CCCCC2)C1` (stereo unspecified) it is -0.42% (inactive). On to `O=C(CNC(=O)c1ccccc1)NCC(=O)OCC(=O)c1ccccc1` (HELM PEPTIDE1{[O=C(c1ccccc1)[*:2]].G.G.[O=C(CO[*:1])c1ccccc1]}$$$$V2.0), for which the activation was 22.6% (active). With `CSc1ncccc1C(=O)N1CCCC(Nc2ccc(F)c(F)c2)C1` (stereo unspecified) the figure was -3.17% (inactive); with `COc1ccc([C@H]2N[C@]3(CCCN(Cc4ccco4)C3=O)[C@H]3C(=O)N(C)C(=O)[C@@H]23)cc1`, -1.07% (inactive); with `O[C@H]1C[C@H](c2ccc(Cl)cc2)N(Cc2cccs2)C[C@@H]1n1cc(C2CC2)nn1`, -5.34% (inactive).

For `COc1ccc(-c2ccc(CN3C(CC(C)C)C(=O)N(Cc4cn(CC5CCCCC5)nn4)CCS3(=O)=O)cc2)cn1` (stereo unspecified), the activation is 5.33% (inactive). The figure for `O=S(=O)(NCCNS(=O)(=O)c1ccccc1)c1ccccc1` is 21.6% (active); for `CN(c1ccccc1)S(=O)(=O)c1ccc(C(=O)NCc2cccnc2)cc1` it is -3.42% (inactive); for `CN(Cc1ccccc1)C(=O)CCC1CCN(C(=O)c2ccco2)CC1` it is 2.88% (inactive).
